The whole screen tested about 7,900 compounds, of which about 400 (5.1%) showed an effect of 50% or more. The entries come from a sample that favours strong results as a whole.
Target: Parkinson's disease protein 7 (PARK7/DJ1) (human, UniProt Q99497)
Assay: primary screen, percent inhibition; read as competition with a fluorescent probe by fluorescence polarization; higher = more effect of the substance
Settings: 100 µM
Procedure: The screen was conducted using the conditions as described above in 1536-well plates (Corning 3724) with a reaction volume of 8 μL per well. The compound library containing 7887 covalent fragments was purchased at Enamine Ltd. and received as 100 mM DMSO stocks in 384 well LDV Echo plates (Labcyte LP-0200). Stock solutions of 0.26 μM PARK7 and 80 nM JYQ-107 were prepared. Using a Labcyte Echo550 acoustic dispenser, 8 nL of the DMSO stock solution of the library compounds was transferred from the source plates into the empty 1536-well screening plates to obtain a 100 μM final compound concentration. Next, PARK7 (6 μL, final concentration 0.2 μM) was dispensed using a Biotek MultiflowFX liquid dispenser and incubated for 2 h, followed by dispensing the probe JYQ-107 (2 μL, final concentration 20 nM). After 2 h incubation, the FP signal was recorded on a BMG Labtech PHERAstar plate reader (λex/em 480/520 nm). The relative loss of FP signal compared with reference controls was used to calculate the remaining enzyme activity.

Parkinson's disease protein 7 (PARK7/DJ1), sequence (Q99497 whole entry, looked up): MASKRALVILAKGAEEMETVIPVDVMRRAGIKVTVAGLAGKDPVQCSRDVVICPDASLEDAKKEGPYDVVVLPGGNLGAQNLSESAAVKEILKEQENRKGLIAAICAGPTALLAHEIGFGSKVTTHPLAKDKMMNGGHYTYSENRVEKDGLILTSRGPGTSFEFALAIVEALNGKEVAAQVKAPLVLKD

Structure (SMILES) | Inhibition % [%]
O=C1NC(C2CC2)C1C1CC1 (centres unmarked) | 6.35
C=CC(=O)Nc1ccc(S(=O)(=O)N2CCCC2)cc1 | 8.4
O=C1CN=C(S)N1c1ccccc1Cl | 5.52
O=c1[nH]c(Cc2ccncc2)no1 | 6.48
CN(CCN1C(=O)CCC1=O)Cc1nc2c(s1)CCCC2 | 9.47
O=C(CCl)N1CCN(Cc2ccc3c(c2)OCCO3)CC1 | 15.8
C=CC(=O)N1C[C@H](F)C[C@H]1C(=O)N1CCOCC1 | 10.5
O=C1CCC(=O)N1CC(=O)N1CCCc2ccccc21 | 10.8
O=C(CCl)N1CCN(S(=O)(=O)Cc2ccccc2)CC1 | 13.1
CC1(C)OB(c2ccc(N)c(O)c2)OC1(C)C | 92.7
NS(=O)(=O)c1cccc(NC(=O)Oc2ccccc2)c1 | 4.87
C=CC(=O)N1CCC[C@@H]2O[C@H](c3ccccc3)C[C@@H]21 (racemic) | 5.3
O=C(c1cccs1)N1CCCCC1CCS(=O)(=O)F (centres unmarked) | 84.1
C=CS(=O)(=O)c1cccc(C#N)c1 | 6.17
C=CC(=O)N1CCC(c2ccnn2C)CC1 | 4.28
Cc1nc2ccccc2nc1S | 2.7
N#Cc1ccc(S(=O)(=O)F)cc1 | 60.6
C=CC(=O)N1CCS(=O)(=O)c2ccccc2C1 | 7.33
N#Cc1[nH]c2ccccc2c1N | 72.9
O=C(CCl)Nc1ccc(OC(F)(F)F)cc1 | 86
CCCn1c(C)cc(C(=O)Cn2cnc(C#N)n2)c1C | 6.57
C=CC(=O)Nc1ccc(Cl)cc1 | 5.59

Structure (SMILES) | Inhibition % [%]
O=C(CCl)NNC(=O)C1CC1 | 1.1
O=C(NCc1ccc2c(c1)OCO2)n1ccnc1 | 99.9
CC1(C)COCCN1Cn1nc(-c2ccccc2)oc1=O | 8.59
N#Cc1nnc(-c2ccccc2)s1 | 11.8
C=CC(=O)N1CCCc2[nH]c3ccc(F)cc3c2C1 | 71.3
CCc1ccc(CNC(=O)CCl)s1 | 4.03
C=CC(=O)N1CCC(CN(C)Cc2scnc2C)C1 (centres unmarked) | 13.2
C=CC(=O)N1Cc2cc(F)c(F)cc2C1 | 2.84
NC(=O)COc1ccc(C(=O)CCl)cc1 | 5.31
CC(=O)NCc1ccc(C(=O)CCl)s1 | 91.1
Cc1c(C#N)c(NC(=O)CCl)n(-c2ccc(F)cc2)c1C | 1.78
Cc1ccc(C)c(Sc2ccc(NC(=O)CCl)cc2)c1 | 37
O=S(=O)(F)CC1CCOCC1 | 10.5
COCC1CN(C(=O)c2c[nH]c(C#N)c2)CC(C)(C)O1 (centres unmarked) | 10.6
Cl.O=S(=O)(F)CCNc1ccc(Cl)cc1 | 66
CC1(C)C(=O)NC1c1ccco1 (centres unmarked) | 1.96
CC(OS(C)(=O)=O)C(C)c1ccc2ccccc2n1.Cl (centres unmarked) | 24.3
O=C(CCl)Nc1ccc2c(c1)OC1(CCCC1)O2 | 78.4
CN(Cc1ccc(Br)cc1)C(=O)CCl | 52.8
Cc1nc(C#N)[nH]c1C | 3.54
O=C(CCl)NCCCN1CCCC1=O | 3.35
O=C1OCCC1N1CCOC(c2ccc(Cl)cc2)C1 (centres unmarked) | 7.62

Structure (SMILES) | Inhibition % [%]
CN1CCC(n2cc(-c3ccc(S(=O)(=O)F)cc3)nn2)C1=O (centres unmarked) | 9.08
COc1cccc(CN(C)C(=O)CCl)c1 | 76.7
COc1nc(C#N)sc1C | 2.94
O=S(=O)(F)c1ccc(Cn2cnc(Br)n2)cc1 | 12.6
CCc1nccn1S(=O)(=O)c1ccc(Cl)c(C)c1 | 1.29
Cc1csc(C(C#N)=Cc2cccc3c2OCCCO3)n1 | 1.3
C=CC(=O)NC1C2CCOC2C12CCC2 (centres unmarked) | 8.04
C=CC(=O)N1c2cc(OC)ccc2NC(=O)C1C (centres unmarked) | 9.84
O=C(CN1CCSC1=O)Nc1cn[nH]c1 | 11.7
C=CC(=O)N1CCCCC1c1nc2ccccc2o1 (centres unmarked) | 7.43
C=CC(=O)N1CC(C)(C)C1c1cccs1 (centres unmarked) | 8.35
O=C(CCCl)Nc1cccc(Cl)c1 | -0.704
N#CC(=Cc1ccncc1)C(=O)Nc1cccc(Cl)c1 | 10.5
COc1ccc(S(=O)(=O)n2ccc(C)n2)cc1 | 7.42
CC1(C)OB(c2ccc(S(=O)(=O)NCCO)cc2)OC1(C)C | 4.41
C=CC(=O)N1CCC(C#N)(COC)CC1 | 5.2
O=C(c1cccs1)N1CCCC(S(=O)(=O)F)C1 (centres unmarked) | 73.5
CC1(C)OB(c2ccc(F)cc2[N+](=O)[O-])OC1(C)C | 3.67
O=C(CCl)COc1ccc(Cl)cc1 | 97.8
C=CC(=O)Nc1ccc(C)cn1 | 0.151
O=C(Nc1ccccc1)c1cccnc1S | 3.52
